Reference: PubChem BioAssay (NCI)
This is part of a sample that, as a whole, favours compounds with a hit. Of some 83,000 tested, about 20% had one in any assay.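 48-hour exposure, single concentration, 96-well plates; percent growth endpoint where 0 means no net growth. Active: below 10.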 A number with no mark means an inactive call. Calls of active or inactive are those of the source.

test system: SK-OV-3 ovarian; assay: NCI-60 one-dose screen, 48 h (100 = growth as untreated, 0 = no growth, -100 = all killed); conditions: 10 µM unless noted

Row | Compound | growth
1 | Cc1ccc(C(=O)Nc2ccc(-n3ccnc3)c(C(F)(F)F)c2)cc1C#Cc1cnc2cccnn12 | 48%
2 | N/C(=N\c1nc2ccccc2s1)NC(=O)Nc1ccccc1F | -1.47% (active)
3 | Cc1nc2sccn2c1-c1nnc(SCC(C)C)o1 | 102%
4 | O=[N+]([O-])c1cccc(-c2nnc3c(/C=C/c4ccc(F)cc4)nc4ccccc4n23)c1 | 101%
5 | C=CC(=O)N1CCN(c2ccc3nc4c(nc3c2C(F)(F)F)C(=O)c2ncccc2C4=O)CC1 | 91.1%
6 | CN1CCN(CCS(=O)(=O)Nc2cc(-c3ccc4ncnc(Nc5ccc(F)c(Cl)c5)c4c3)cnc2Cl)CC1 | 3.06% (active)
7 | COc1ccc(N=Nc2c(N)nn3c(-c4ccc(F)cc4)ccnc23)cc1 | 113%
8 | O=C(N/N=C/c1c[nH]c2ccccc12)Nc1ccc(F)c(Cl)c1 | 38.6%
9 | N#CCc1nnc(NC(=O)c2ccc(-n3c(=O)[nH]c4ccccc4c3=O)cc2)s1 | 106%
10 | CCOc1ccc(-c2cc(-c3cc(C(C)C)c(O)cc3C)nn2-c2ccc(S(N)(=O)=O)cc2)cc1 | 55.3%
11 | CN1CCN(c2ccc3c4c(cccc24)C(=O)N(c2cccc(-c4nn(-c5ccccc5)cc4-c4nc5ccccc5s4)c2)C3=O)CC1 | 135%
12 | O=C(Cn1c(-c2ccccc2)nc2ccccc21)N=Nc1c(O)[nH]c2ccc(Cl)cc12 | -6.33% (active)
13 | CCc1ccc(SC2c3cc(OC)ccc3Oc3nc(N)c(C#N)c(N)c32)cc1 (stereo unspecified) | -23.3% (active)
14 | CN(C)C(=O)c1cc(-c2ccc3ncnc(N4CCc5cc(F)c(Cl)cc54)c3c2)cnc1N | -32.8% (active)
15 | CN1C(=O)C2(C(C#N)=C(c3ccc(Cl)cc3)Nc3c2c(-c2ccccc2)nn3-c2ccccc2)c2ccccc21 (stereo unspecified) | 99.2%
16 | Cc1ccc2c(c1)/C(=C/C(=O)c1cc3ccccc3oc1=O)C(=O)N2 | 100%
17 | N#CC1=C(c2cccs2)Nc2c(c(-c3ccccc3)nn2-c2ccccc2)C12C(=O)Nc1ccc(Cl)cc12 (stereo unspecified) | 59%
18 | O=C(NC(=S)N1CCN(c2ncnc3c2cnn3-c2ccccc2)CC1)c1ccc(Br)cc1 | 57%
19 | Nc1nnc(-c2cncc(Br)c2)c(-c2c[nH]c3ccc(Cl)cc23)n1 | 103%

Row | Compound | growth
20 | COc1ccc(C2=NN(C(=O)[C@H]3[C@@H](c4ccco4)c4sc(=O)[nH]c4S[C@@H]3C)C(c3ccc4ccccc4c3)C2)cc1 (stereo partly specified) | 84.6%
21 | CCOc1ccc2[nH]c(=O)c(C(c3nnnn3CC3CCCO3)N3CCN(Cc4ccccc4)CC3)cc2c1 (stereo unspecified) | 79.3%
22 | FC(F)(F)c1cc2c(Cl)ncnc2n1CCC1CCOCC1 | 50.6%
23 | COc1cc(/C=C/C(=O)c2cnn(-c3cc(=O)[nH]c4ccc(C)cc34)c2C)cc(OC)c1OC | 24.7%
24 | O=C(N/N=C/c1c[nH]c2ccccc12)Nc1ccccc1Cl | 15.4%
25 | Nc1nn2c(-c3cc4ccccc4oc3=O)ccnc2c1N=Nc1ccccc1 | 60.1%
26 | Cc1ccc(C(=O)Nc2cc(-c3ccncc3)cc(C(F)(F)F)c2)cc1C#Cc1cnc2cccnn12 | 127%
27 | COc1ccc(C(=O)/C=C/c2ccc3c(c2)OCCO3)cc1S(N)(=O)=O | 99%
28 | FC(F)(F)c1cc2c(Cl)ncnc2n1CCN1CCCCC1 | 97.2%
29 | COc1ccc2[nH]cc(-c3cc4nc(-c5cn(C)c6ncccc56)cc(N)n4n3)c2c1 | 103%
30 | Nc1nc(-c2ccccc2)c(N=Nc2ccc(Cl)cc2Cl)s1 | 7.41% (active)
31 | COc1ccc(NC(=O)Cn2c(/C=C/c3ccc([N+](=O)[O-])cc3)nc3ccccc3c2=O)cc1 | 33.6%
32 | C[C@@H]1[C@H]2C[C@@H](C[C@H]1NCc1nc3ccccc3n1C1CCCCCC1)C2(C)C | 90.4%
33 | COc1ccc(NC(=O)Cn2c(/C=C/c3cccc(Br)c3)nc3ccccc3c2=O)cc1 | 36.4%
34 | Cc1ccc(-c2cc(C(=O)N=Nc3c(O)[nH]c4ccc(F)cc34)c3ccccc3n2)cc1 | 94.3%
35 | CCOC(=O)c1ccc(NC(=S)NC(=O)c2ccc(NC(=O)C(C)C)cc2OC)cc1 | 100%
36 | CCCSc1nnc(-c2c(C)nc3sccn23)o1 | 108%
37 | Cc1ccc(N=Nc2c(N)nn3c(-c4cc5ccccc5oc4=O)ccnc23)cc1 | 99.9%
38 | O=C(N/N=C/c1ccc(Cl)o1)c1[nH]c2ccc(Br)cc2c1-c1ccccc1 | 4.66% (active)

test system: IGROV1 ovarian; assay: as above; conditions: 10 µM unless noted

Row | Compound | growth
39 | Cc1ccc(C(=O)Nc2ccc(-n3ccnc3)c(C(F)(F)F)c2)cc1C#Cc1cnc2cccnn12 | 20%
40 | N/C(=N\c1nc2ccccc2s1)NC(=O)Nc1ccccc1F | 37.5%
41 | Cc1nc2sccn2c1-c1nnc(SCC(C)C)o1 | 89.4%
42 | O=[N+]([O-])c1cccc(-c2nnc3c(/C=C/c4ccc(F)cc4)nc4ccccc4n23)c1 | 109%
43 | C=CC(=O)N1CCN(c2ccc3nc4c(nc3c2C(F)(F)F)C(=O)c2ncccc2C4=O)CC1 | -42.6% (active)
44 | CN1CCN(CCS(=O)(=O)Nc2cc(-c3ccc4ncnc(Nc5ccc(F)c(Cl)c5)c4c3)cnc2Cl)CC1 | -34.8% (active)
45 | COc1ccc(N=Nc2c(N)nn3c(-c4ccc(F)cc4)ccnc23)cc1 | 99.9%
46 | O=C(N/N=C/c1c[nH]c2ccccc12)Nc1ccc(F)c(Cl)c1 | 42.7%
47 | N#CCc1nnc(NC(=O)c2ccc(-n3c(=O)[nH]c4ccccc4c3=O)cc2)s1 | 105%
48 | CCOc1ccc(-c2cc(-c3cc(C(C)C)c(O)cc3C)nn2-c2ccc(S(N)(=O)=O)cc2)cc1 | 80.4%
49 | CN1CCN(c2ccc3c4c(cccc24)C(=O)N(c2cccc(-c4nn(-c5ccccc5)cc4-c4nc5ccccc5s4)c2)C3=O)CC1 | 93.8%
50 | O=C(Cn1c(-c2ccccc2)nc2ccccc21)N=Nc1c(O)[nH]c2ccc(Cl)cc12 | 9.94% (active)
51 | CCc1ccc(SC2c3cc(OC)ccc3Oc3nc(N)c(C#N)c(N)c32)cc1 (stereo unspecified) | -69.6% (active)
52 | CN(C)C(=O)c1cc(-c2ccc3ncnc(N4CCc5cc(F)c(Cl)cc54)c3c2)cnc1N | -62.5% (active)
53 | CN1C(=O)C2(C(C#N)=C(c3ccc(Cl)cc3)Nc3c2c(-c2ccccc2)nn3-c2ccccc2)c2ccccc21 (stereo unspecified) | 98%
54 | Cc1ccc2c(c1)/C(=C/C(=O)c1cc3ccccc3oc1=O)C(=O)N2 | 102%
55 | N#CC1=C(c2cccs2)Nc2c(c(-c3ccccc3)nn2-c2ccccc2)C12C(=O)Nc1ccc(Cl)cc12 (stereo unspecified) | 24%
56 | O=C(NC(=S)N1CCN(c2ncnc3c2cnn3-c2ccccc2)CC1)c1ccc(Br)cc1 | 72.1%
57 | Nc1nnc(-c2cncc(Br)c2)c(-c2c[nH]c3ccc(Cl)cc23)n1 | 68.6%

Row | Compound | growth
58 | COc1ccc(C2=NN(C(=O)[C@H]3[C@@H](c4ccco4)c4sc(=O)[nH]c4S[C@@H]3C)C(c3ccc4ccccc4c3)C2)cc1 (stereo partly specified) | 45.6%
59 | CCOc1ccc2[nH]c(=O)c(C(c3nnnn3CC3CCCO3)N3CCN(Cc4ccccc4)CC3)cc2c1 (stereo unspecified) | 84.6%
60 | FC(F)(F)c1cc2c(Cl)ncnc2n1CCC1CCOCC1 | -90.6% (active)
61 | COc1cc(/C=C/C(=O)c2cnn(-c3cc(=O)[nH]c4ccc(C)cc34)c2C)cc(OC)c1OC | -1.52% (active)
62 | O=C(N/N=C/c1c[nH]c2ccccc12)Nc1ccccc1Cl | 19.9%
63 | Nc1nn2c(-c3cc4ccccc4oc3=O)ccnc2c1N=Nc1ccccc1 | 47.5%
64 | Cc1ccc(C(=O)Nc2cc(-c3ccncc3)cc(C(F)(F)F)c2)cc1C#Cc1cnc2cccnn12 | 54.4%
65 | COc1ccc(C(=O)/C=C/c2ccc3c(c2)OCCO3)cc1S(N)(=O)=O | 63.6%
66 | FC(F)(F)c1cc2c(Cl)ncnc2n1CCN1CCCCC1 | -84.8% (active)
67 | COc1ccc2[nH]cc(-c3cc4nc(-c5cn(C)c6ncccc56)cc(N)n4n3)c2c1 | -62.5% (active)
68 | Nc1nc(-c2ccccc2)c(N=Nc2ccc(Cl)cc2Cl)s1 | -29.7% (active)
69 | COc1ccc(NC(=O)Cn2c(/C=C/c3ccc([N+](=O)[O-])cc3)nc3ccccc3c2=O)cc1 | 59.6%
70 | C[C@@H]1[C@H]2C[C@@H](C[C@H]1NCc1nc3ccccc3n1C1CCCCCC1)C2(C)C | 75.8%
71 | COc1ccc(NC(=O)Cn2c(/C=C/c3cccc(Br)c3)nc3ccccc3c2=O)cc1 | 49.8%
72 | Cc1ccc(-c2cc(C(=O)N=Nc3c(O)[nH]c4ccc(F)cc34)c3ccccc3n2)cc1 | 52.9%
73 | CCOC(=O)c1ccc(NC(=S)NC(=O)c2ccc(NC(=O)C(C)C)cc2OC)cc1 | 64.5%
74 | CCCSc1nnc(-c2c(C)nc3sccn23)o1 | 83.8%
75 | Cc1ccc(N=Nc2c(N)nn3c(-c4cc5ccccc5oc4=O)ccnc23)cc1 | 32.4%
76 | O=C(N/N=C/c1ccc(Cl)o1)c1[nH]c2ccc(Br)cc2c1-c1ccccc1 | 5.37% (active)
